Experimental data taken from PubChem BioAssay (NCI).
About 83,000 compounds went through this panel and 20% of them were active in at least one assay; those are over-represented in the sample as a whole.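 The endpoint reported here, percent growth, reads 100 for growth as untreated, 0 for no net growth and -100 for all cells dead.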 Active and inactive are the calls of the source. Rule for the calls: active = growth percent below 10; inactive = the rest.

How the values were obtained:
Assay in all cases: NCI-60 one-dose screen, 48 h (100 = growth as untreated, 0 = no growth, -100 = all killed)
Conditions in all cases: 10 µM unless noted
SR leukemia = tested on: SR leukemia
RPMI-8226 leukemia = tested on: RPMI-8226 leukemia
OVCAR-8 ovarian = tested on: OVCAR-8 ovarian
OVCAR-5 ovarian = tested on: OVCAR-5 ovarian
OVCAR-4 ovarian = tested on: OVCAR-4 ovarian
SK-OV-3 ovarian = tested on: SK-OV-3 ovarian
IGROV1 ovarian = tested on: IGROV1 ovarian
HS 578T breast = tested on: HS 578T breast
NCI/ADR-RES ovarian = tested on: NCI/ADR-RES ovarian

Measured: growth

CC(C)(C)CC(C)(C)n1nnnc1C(Nc1nccs1)c1cc2cccc3ccc4cccc1c4c32 (stereo unspecified)
inactive: SR leukemia 96.6% | RPMI-8226 leukemia 104% | OVCAR-8 ovarian 100% | OVCAR-5 ovarian 84.6% | OVCAR-4 ovarian 99.7% | SK-OV-3 ovarian 103% | IGROV1 ovarian 93.5% | HS 578T breast 93.8% | NCI/ADR-RES ovarian 98%

O=C1Nc2ccccc2/C1=C/c1ccc(CO)n1-c1ccc(Cl)cc1
inactive: SR leukemia 35.5% | RPMI-8226 leukemia 53.2% | OVCAR-8 ovarian 85.9% | OVCAR-5 ovarian 89.8% | OVCAR-4 ovarian 89.9% | SK-OV-3 ovarian 80% | IGROV1 ovarian 48.1% | HS 578T breast 59% | NCI/ADR-RES ovarian 33.9%

Cc1cc(-c2ccc(Cl)cc2)n(Cc2nnc(SCC(=O)Nc3ccc(S(N)(=O)=O)cc3)n2-c2ccc([N+](=O)[O-])cc2)n1
inactive: SR leukemia 72.5% | RPMI-8226 leukemia 64.3% | OVCAR-8 ovarian 88.7% | OVCAR-5 ovarian 98.5% | OVCAR-4 ovarian 86.5% | SK-OV-3 ovarian 112% | IGROV1 ovarian 96.9% | NCI/ADR-RES ovarian 84.3%

CCCn1cnc2c(c1=N)C(c1ccc(Cl)cc1)c1sc3c(C)cccc3c1O2 (stereo unspecified)
active: RPMI-8226 leukemia 1.37% | NCI/ADR-RES ovarian 7.18%
inactive: SR leukemia 12.6% | OVCAR-8 ovarian 23.5% | OVCAR-5 ovarian 34.2% | OVCAR-4 ovarian 89.2% | SK-OV-3 ovarian 44.2% | IGROV1 ovarian 23.7% | HS 578T breast 15.4%

Cc1ccc(C2=Nn3c(nnc3-c3ccccc3)SC2)cc1
inactive: SR leukemia 14% | RPMI-8226 leukemia 23.1% | OVCAR-8 ovarian 25.9% | OVCAR-5 ovarian 62.9% | OVCAR-4 ovarian 67.3% | SK-OV-3 ovarian 24.7% | IGROV1 ovarian 49.5% | HS 578T breast 19.6% | NCI/ADR-RES ovarian 14.1%

COc1ccc(CCOc2cc3c(cc2OC)CCN(C(=O)NCc2cocn2)C3c2ccc(C)cc2C)cc1 (stereo unspecified)
inactive: OVCAR-8 ovarian 17.9% | OVCAR-5 ovarian 28.6% | OVCAR-4 ovarian 51.5% | SK-OV-3 ovarian 38% | IGROV1 ovarian 12.9%
active: SR leukemia 5.38% | RPMI-8226 leukemia 7.04% | NCI/ADR-RES ovarian 4.95%

O=C(CSc1nnc(-c2ccc3nc(-c4ccccc4)[nH]c3c2)o1)Nc1ccc(C(=O)/C=C/c2ccccc2)cc1
inactive: SR leukemia 111% | RPMI-8226 leukemia 94.3% | OVCAR-8 ovarian 100% | OVCAR-5 ovarian 118% | OVCAR-4 ovarian 100% | SK-OV-3 ovarian 109% | IGROV1 ovarian 95.8% | HS 578T breast 103% | NCI/ADR-RES ovarian 105%
